# Most compounds without a hit are left out; they make up all but 2.7% or so of the library.
# SENP7 block: inhibitors of human SENP7 protease. Q9BQF6. recombinant SENP7, Z-RLRGG-aminoluciferin luminescence, 40 min. inhibition, % at 5 µM. 330,000 compounds, 1.5% hits. AID 434973;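 active = inhibition above about 50% at the single test dose, limit read from the data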
# SENP8 block-1: blocks human SENP8 cleavage of Nedd8 substrate | Q96LD8 | recombinant SENP8, Nedd8 substrate fluorescence | inhibition, % at 20 µM | 360,000 compounds, 0.64% hits | AID 602440; in the data active = inhibition mostly above about 40%, no sharp cut-off; inactive = mostly below about 27%
# Target sequence (Q96LD8 whole entry, looked up): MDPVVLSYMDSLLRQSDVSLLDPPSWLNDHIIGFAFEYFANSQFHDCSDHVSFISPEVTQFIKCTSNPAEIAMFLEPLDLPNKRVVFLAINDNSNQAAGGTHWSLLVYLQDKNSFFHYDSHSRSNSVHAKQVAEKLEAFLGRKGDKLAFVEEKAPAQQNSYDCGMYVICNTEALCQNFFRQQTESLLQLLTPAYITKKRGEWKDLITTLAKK
# SENP8 block-2: SENP8 protease inhibition. purified SENP8, Z-RLRGG-aminoluciferin cleavage, luminescence. inhibition, % at 10 µM. 330,000 compounds, 1.2% hits. AID 2540; in the data active = inhibition above about 50%
# SENP6 inh: blocks the human protease SENP6. Recombinant SENP6 catalytic domain, aminoluciferin luminescence. AID 2599. 330,000 compounds, 1.8% hits. inhibition, % at 10 µM;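 active = inhibition above about 50% at the single tested dose, limit read from the data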
# HSP90 inh: inhibitors of HSP90 luciferase refolding in rabbit reticulocyte lysate. luciferase refolding luminescence, 3 h. inhibition, % at 5.6 µM. 290,000 compounds, 0.91% hits;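 active = inhibition above the screen-wide mean plus 3 SD, computed separately per campaign, cut at about 16% in these data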;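 also: inhibitors lower the luminescence because luciferase stays unfolded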
# SENP8 conf: confirmation of human SENP8 protease inhibitors; shares compounds with SENP7 block; Recombinant SENP8, Z-RLRGG-aminoluciferin luminescence, 60 min; inhibition, % at 12.5 µM; 6,200 compounds, 40% hits; AID 488912;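 active = mean inhibition across replicates above about 50%, limit read from the data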
# SENP6 conf: human SENP6 inhibition, confirmed; recombinant SENP6, Z-RLRGG-aminoluciferin luminescence; inhibition, % at 12.5 µM; 6,200 compounds, 58% hits; shares compounds with SENP7 block
# SENP7 conf: human SENP7 inhibition, confirmed; 6,200 compounds, 69% hits; inhibition, % at 12.5 µM; shares compounds with SENP7 block; AID 488917; recombinant SENP7, Z-RLRGG-aminoluciferin luminescence, 40 min
# Casp3 select: selectivity test for SENP inhibitors: human caspase-3 inhibition. shares compounds with SENP7 block. inhibition, % at 12.5 µM. 6,200 compounds, 60% hits. AID 488918. purified caspase-3, Z-DEVD-aminoluciferin luminescence, 60 min;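 active = mean inhibition above about 50%, limit read from the data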
# Target sequence (P42574 28-227 limits assumed): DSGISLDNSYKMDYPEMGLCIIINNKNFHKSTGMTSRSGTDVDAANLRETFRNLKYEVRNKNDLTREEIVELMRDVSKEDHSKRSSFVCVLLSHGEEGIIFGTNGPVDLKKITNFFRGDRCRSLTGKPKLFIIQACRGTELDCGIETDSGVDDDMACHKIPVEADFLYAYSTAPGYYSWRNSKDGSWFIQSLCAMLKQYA
# Luc interf: interferes with luciferase luminescence in SENP counter-screen; AID 488919; inhibition, % at 12.5 µM; shares compounds with SENP7 block; Pre-incubated SENP8/Z-RLRGG-aminoluciferin, luciferase luminescence interference; 6,200 compounds, 39% hits;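 active = mean inhibition above about 50% when retested at one dose, limit read from the data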
# Hits are given with their value; 0 = inactive; - = no result shown.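 The calls were made as follows, unless noted: active = mean inhibition above about 50% in the one-dose retest (limit read from the data); inactive = the rest.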
SMILES,SENP7 block,SENP8 block-1,SENP8 block-2,SENP6 inh,HSP90 inh,SENP8 conf,SENP6 conf,SENP7 conf,Casp3 select,Luc interf
c1ccc(COc2ccc(-c3csnn3)cc2)cc1,73.0,0,0,66.5,0,0,0,0,0,0
Nc1nc2n(n1)C(c1cccc(Cl)c1)CC(c1ccc(F)cc1)N2 (configuration not stated),65,0,0,0,0,0,0,0,0,0
COc1ccc(NC(=O)c2ccc3c(=O)n(-c4ccc(OC)cc4OC)c(=S)[nH]c3c2)c(OC)c1,0,0,0,0,0,-,-,-,-,-
Cc1ccc(S(=O)(=O)N2CCN(c3ccc([N+](=O)[O-])c(Sc4nncn4C)c3)CC2)cc1,0,0,0,0,0,-,-,-,-,-
COc1cccc(/C=N/Nc2ccccc2C(=O)O)c1O,79,0,88,93,0,94,94,99,92,93
COc1ccc(-c2ccc3sc4ccccc4c(=O)c3c2)cn1,101,0,0,95,-,0,0,0,74,0
CC(=NC1CC1)C1=C(O)c2ccccc2C1=O,0,0,0,0,0,-,-,-,-,-
Cc1ccc(/C=C2\SC(=S)N(CCCC(=O)Nc3cccnc3)C2=O)cc1,61,0,52,58,0,0,0,0,0,0
c1csc(-c2csc(-c3cccs3)n2)c1,55,0,0,0,0,0,60,82,0,0
CC(=O)Nc1ccc(-c2nc3cc(Cl)ccc3o2)cc1,59,0,0,57,0,0,0,53,0,0
COc1ccc(CCNC(=O)CSCc2ccc(F)cc2)cc1OC,0,0,0,0,0,-,-,-,-,-
Cc1ccc(C2=N/C(=C\N(C)C)C(=O)O2)cc1,0,0,0,0,0,-,-,-,-,-
c1ccc(Nc2nnc(-c3cccc4ccccc34)o2)cc1,65,0,0,0,0,0,0,53,0,0
Cc1cc(N2Cc3ccccc3C2)ccc1C=O,0,0,0,56.7,0,0,72.8,93.0,80.2,0
CN(C(=O)c1ccco1)c1nc2c(s1)CCCC2,92,0,85,0,0,0,91,101,94,89
CCCc1c(-c2ccc(Cl)cc2)ncn1CCc1ccccc1OC,-,0,-,-,-,-,-,-,-,-
CCCOc1ccc(-c2nnc(-c3cccs3)o2)cc1,0,0,0,80,0,0,0,0,0,0
C[C@H](CO)N1C[C@H](C)[C@@H](CN(C)C(=O)c2ccc(F)cc2)Oc2cc(Br)ccc2S1(=O)=O,-,0,-,-,-,-,-,-,-,-
O=c1oc2ccccc2nc1/C=C(O)/C=C\c1ccccc1,0,0,0,0,0,-,-,-,-,-
COc1ccc(C)c2sc(=NC(=O)c3ccccc3)n(C)c12,99,0,0,0,0,0,78,85,90,0
Cc1cc(C)n(CC(O)Cn2c3ccc(Cl)cc3c3cc(Cl)ccc32)c(=O)n1 (configuration not stated),95,0,0,0,0,0,0,0,0,0
COc1ccccc1C1(O)CC2CCC(C1)N2S(=O)(=O)c1ccc(C(C)=O)cc1 (configuration not stated),59,0,0,0,0,0,0,0,0,0
CCOC(=O)c1c(C)sc2c1N(C(=O)CCl)c1cc(Cl)ccc1S2,0,0,0,0,0,-,-,-,-,-
Cc1ccc(-c2nnc(-c3ccccc3)o2)cc1,93,0,82,92,0,0,80,96,86,54
Cc1ccc(NC(=O)O/N=C/c2ccc(F)cc2)cc1,0,0,0,0,0,-,-,-,-,-
SMILES,SENP7 block,SENP8 block-1,SENP8 block-2,SENP6 inh,HSP90 inh,SENP8 conf,SENP6 conf,SENP7 conf,Casp3 select,Luc interf
CCOC(=O)CNC(=O)c1cccs1,0,0,0,0,0,-,-,-,-,-
Cn1cccc1C(=O)C(=O)Nc1ccc(Cl)cc1,95,0,86,90,0,93,93,100,90,57
COc1cccc(/C=N/NC(=O)N/N=C/c2cccc(OC)c2O)c1O,0,0,50,0,0,0,0,65,61,0
N/C(=N\OC(=O)c1ccco1)c1ccc(Br)cc1,76,0,74,93,0,84,83,97,75,73
CCOc1ccc(-n2nc3ccc(N)cc3n2)cc1,0,0,79,86,0,85,0,0,0,66
Cc1ccc(C(=O)NNC(=O)c2ccc(S(=O)(=O)N3CCCCC3)cc2)cc1,0,0,0,0,-,-,-,-,-,-
O=C(COC(=O)c1ccccc1)c1ccc(Br)cc1,0,0,83,86,0,0,64,87,63,0
CCN1C(=C(C#N)C#N)C=Cc2ccccc21,0,0,0,0,0,-,-,-,-,-
CC(=O)N=c1sc2ccccc2n1C,0,0,0,0,0,-,-,-,-,-
CC(=O)Oc1ccc2oc(/C=C/N(C)C)c([N+](=O)[O-])c2c1,0,0,0,0,0,-,-,-,-,-
COc1cc2cnc(CCO[C@H]3CCCCO3)cc2cc1OC,0,0,0,0,-,-,-,-,-,-
COc1ccc(Cn2c(C3CC3)nc3ccc(NC(=O)c4cccnc4)cc3c2=O)cc1,0,0,0,0,0,-,-,-,-,-
CCc1ccc(-c2csc(NC(=O)C3=COCCO3)n2)cc1,0,0,0,60,-,0,0,73,0,0
c1ccc2[nH]c(SCc3ccc(-c4nnco4)cc3)nc2c1,71,0,0,72,0,64,61,88,81,75
O=C(O)c1ccc(Nc2ccc([N+](=O)[O-])c3nonc23)cc1,68.3,0,81.0,84.9,0,88.8,85.4,97.3,71.8,82.2
Cc1cc2c(cc1S(=O)(=O)Nc1cccc(F)c1C)NC(=O)CO2,0,0,0,0,0,-,-,-,-,-
COc1ccc(CSc2nc3ccccc3[nH]2)cc1,94,0,88,96,0,92,94,100,92,93
Cc1ccc(-n2c(C)nc3ccsc3c2=O)cc1,0,0,0,0,-,-,-,-,-,-
O=C1/C(=C/c2ccccn2)COc2ccccc21,0,0,0,0,0,-,-,-,-,-
Cc1cccc(Nc2nc(-c3ccc(F)c(C)c3)cs2)n1,55,0,0,53,0,0,60,76,0,0

# Source: PubChem (several laboratories)
